The text below walks through data of PubChem BioAssay AID743279 (National Center for Advancing Translational Sciences (NCATS), 2014).

Each structure is given as a SMILES string. The whole screen tested about 360,000 compounds, of which about 17,000 (4.7%) were called active. Inconclusive results (about 5%) are left out. Many of the other results were omitted from the sample, so actives are more common in it than they were. Values without a mark were called inactive. No stated cut-off is given here; in the data, active means activity change below about -50%; inconclusive means mostly about -30% to -49%; inactive means weaker than that.
On the % scale 0 is the no-effect control and ±100 the full control effect.

A short description of the test: qHTS for Inhibitors of Inflammasome Signaling: IL-1-beta AlphaLISA Primary Screen. Particulars: THP-1 LPS/ATP IL-1B secretion, 16 h; at 57.5 µM, stronger effect = lower value. Put shortly:
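Secreted IL-1B measured by AlphaLISA bead assay after 16 h compound exposure of THP-1 cells; compounds (final up to 57.5 uM) added 1 h before LPS (250 ng/mL) and ATP (1.25 mM) stimulation; lower signal means less secretion.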
For orientation: qHTS replaces the single test concentration by a dilution series.
Consider `CC(Sc1nc2c([nH]c3ccccc32)c(=O)n1C)c1ccccc1` (configuration not stated), for which the activity change is 27.7%. For `Cc1cccc(N(CC(=O)N=Nc2c(O)[nH]c3ccccc23)S(C)(=O)=O)c1C` the value was 19.5%; for `CC(=O)OC(C)C[N+](C)(C)C` (configuration not stated), -70.2% (active); for `COC(=O)c1ccccc1Sc1c(/C=N/OCc2ccc(Cl)cc2)c(C(F)(F)F)nn1C`, 20.2%. The result for `CCOC(=O)c1cccc(NC(=O)c2ccc(F)cc2F)c1` reads 13.7%. The result for `O=C1OC(Cc2ccccc2)C(c2ccccc2)C1=O` (configuration not stated) reads -4.65%; that for `O=C(/C=C/c1ccccc1)c1ccccc1O`, -85.5% (active); that for `CC(C)(C)NCc1cc(Br)ccc1OC1CCCC1`, -13.9%. For `Cc1nc(-c2ccccc2)sc1C(=O)/C=C/c1ccccc1`, the activity change was -84.3% (active).

Consider `CCc1nc2ccc(C(=O)Nc3ccc(OC)c(OC)c3)cn2c1N(C)C(=O)c1cccc(OC)c1`, for which the activity change was -8.18%. The result for `O=C(Nc1ccc(OCCO)cc1)c1csc([C@H]2C[C@H](O)[C@@H](CO)O2)n1` reads 4.57%; that for `CCN1C(=O)[C@H]2[C@@H](c3ccc(C(F)(F)F)cc3)N[C@]3(CCCN(Cc4ccc(Br)cc4)C3=O)[C@H]2C1=O`, -19.9%. On to `COC(=O)c1ccccc1NS(=O)(=O)c1ccc2[nH]c(=O)[nH]c2c1`, for which the activity change is -16.3%. The result for `COc1ccc(/C=C2/C(=O)N(c3ccccc3)N=C2C)c(OC)c1` reads -9.74%; that for `CC(C(=O)NC1CCS(=O)(=O)C1)N1C(=O)/C(=C/c2ccc(Cl)cc2)SC1=S` (configuration not stated), -3.39%; that for `CCCCN(C(C)=O)c1ccc2c(c1)C1CC2CCN1Cc1ccccc1` (configuration not stated), -22.2%. Turning to `COc1ccc(CS(=O)/C(Cl)=C(/Cl)C(=O)Nc2ccc(OC)nc2)cc1` (configuration not stated), the activity change is -105% (active). The result for `Cc1cccc(NC(=O)c2sc3nc(N4CCOCC4)c4c(c3c2N)CCCC4)c1` reads 11.3%. For `CCCCn1c(SCC(=O)NCC2CCCO2)nc2ccc(N3CCOCC3)cc2c1=O` (configuration not stated) the value was -7.71%.

For `Cn1c(SCC(=O)Nc2ccc(Br)cc2F)nnc1-c1ccco1`, the activity change was -12.1%. For `CCCCc1ccc(NC(=O)CN2C(=O)NC(Cc3ccccc3)C2=O)cc1` (configuration not stated) the value was -1.39%; for `CCN1C(=O)[C@@H]2[C@@H](c3ccc(-c4ccc(OC)cc4)c(OC)c3)N3CCC[C@@]3(C(=O)OC)[C@@H]2C1=O`, -7.49%; for `Cc1cc(-c2n[nH]c(=S)n2/N=C/C(Br)=C/c2ccccc2)n[nH]1`, -103% (active). Take `S=C(NC1CCCCC1)NN1CCOCC1`: the activity change is 31.1%.

Take `COc1cccc(CNc2nc3cc(-c4csc5ccccc45)sc3c(=O)n2C)c1`: the activity change is -22.5%. For `O=C(Nc1ccc(Cl)cc1)C1Cc2c(-c3ccc4c(c3)OCO4)ccnc2O1` (configuration not stated) the value was -19.5%; for `COc1ccc(NC(=O)C(C)N2c3cccc4cccc(c34)S2(=O)=O)c(OC)c1` (configuration not stated), 27.8%.

As to `CCOC(=O)C1C(=O)C=C(c2ccc(OC)cc2)CC1c1ccco1` (configuration not stated), the activity change is -62.8% (active). For `OC(c1ccc(Cl)c(F)c1)c1ncc(-c2ccccc2Cl)[nH]1` (configuration not stated) the value was 1.76%; for `Cc1ccc2c(C)c(C(=O)N(C)Cc3ccncn3)oc2c1C`, 13.6%; for `C#CCOCCOCCOCCNc1nc(N2CCN(C(=O)[C@H](CCC(=O)O)n3cc(CN)nn3)CC2)nc(N2CCN(C(=O)[C@H](CCC(=O)O)n3cc(CN)nn3)CC2)n1`, 25.6%.

Take `CNc1cncc(-c2cccc(C(=O)N3CCOCC3)c2)n1`: the activity change is -12.2%.

Take `COc1cccc(-c2cnc3c(NC(C)=O)cc(-c4cccc(NC(C)=O)c4)cn23)c1`: the activity change was 10.8%. With `CC1=CC(=NNS(=O)(=O)c2ccc([N+](=O)[O-])cc2)CC(C)(C)C1`, the activity change is 8.3%.

In the case of `COc1cccc(CNc2nc(NCc3ccccc3OC)nc3ccsc23)c1`, the activity change was -75.5% (active). For `CC(=O)NCCC(=O)Nc1nc(-c2ccc3c(c2)OCCO3)cs1` the value was 15.5%.

As to `Cc1ccc(S(=O)(=O)N2CCOCC2)cc1C(=O)Nc1ccccc1N1CCCC1`, the activity change is -1.43%.

Take `Cc1ccc(N(Cc2cc(=O)[nH]c3ccccc23)C(=O)CCl)cc1`: the activity change is -99.5% (active). The result for `CC1(Cc2ccccc2C#N)C(=O)Nc2ccc(-c3ccc4[nH]ccc4c3)cc21` (configuration not stated) reads 90.5%. For the molecule `O=C(Cn1ccc2cc(S(=O)(=O)N3CCCC3)ccc21)NCc1ccccc1`, the activity change was 14.2%. On to `COc1ccc(-n2cc(-c3ccccc3)c3c(=S)nc[nH]c32)cc1`, for which the activity change was 18.8%.

`O=C1CC(c2ccccc2)=NN1c1ccc([N+](=O)[O-])cc1`: the activity change was -62.7% (active). For `O=C(Nc1ccc(S(=O)(=O)N2CCCCCC2)cc1)c1c(F)cccc1F` the value was -9.91%. For `CC(=O)n1cc([C@H]2C=C(C(=O)N3CCOCC3)O[C@@H](OCc3ccc(CO)cc3)C2)c2ccccc21` the value was -1.15%.

Regarding `CC1CCCC(NC(=O)c2cccc(N3CCCC3=O)c2)C1C` (configuration not stated), the activity change is 9.06%. Consider `CSC1=NN(c2ccccc2)CN(c2ccccc2)N1C`, for which the activity change was -27.8%. For `COc1ccc(-c2nn3c(-c4ccccc4)nnc3s2)cc1OC`, the activity change is -54.1% (active). The result for `C[C@H](CO)N1C[C@H](C)[C@H](CN(C)C(=O)Nc2ccc3c(c2)OCO3)Oc2ncc(Br)cc2C1=O` reads -12.4%; that for `Cc1ccc(NS(=O)(=O)c2ccc(C(=O)NCCCN3CCOCC3)cc2)cc1`, 6.14%; that for `CCCCC(=O)N1CC2(C)CN(C(=O)CCCC)CC(C)(C1)C2=O`, 14%. For `CCc1nc2ccc(C(=O)N3CCN(S(=O)(=O)CC)CC3)cn2c1N(C=O)CCC(C)C` the value was 36.3%; for `COc1ccc(/C=C/C(=O)c2ccc(OC)cc2O)cc1`, -98.1% (active); for `Clc1c(OCCCn2ccnc2)ccc2ccccc12`, -77% (active). For the molecule `COc1ccc(C2CC(c3cccs3)=NN2C(=O)CSc2nncs2)cc1OC` (configuration not stated), the activity change was -14.9%. The result for `CCN(CCCNC(=O)CSc1cc(=O)n(C)c2cc(Cl)ccc12)Cc1ccccc1` reads -66.3% (active); that for `CN(CC(=O)Nc1c(Cl)cccc1Cl)C(=O)CNC(=O)C1CCCCC1`, “inactive”; that for `O=C(/C=C/c1cccs1)c1cc(Cl)ccc1OC(=O)N1CCOCC1`, -111% (active). In the case of `COc1ccc(N2CCC(N3CCN(C)C(CCO)C3)CC2)cc1` (configuration not stated), the activity change was 15.4%. As to `COCc1cccc(-c2csc(C(O)c3ccc(F)cc3)n2)c1` (configuration not stated), the activity change is -9.62%.

For the molecule `O=C1NC(O)CCN1C1CC(O)C(CO)O1` (configuration not stated), the activity change is 0%. For `COc1ccc(C(=O)/C=C/Nc2ccccn2)cc1` the value was -1.59%. The result for `COc1ccc(NC(=O)/C(N=Nc2cccc(S(=O)(=O)Nc3ccc(SC(F)F)cc3)c2)=C(\C)O)cc1` reads 2.19%; that for `CCOc1ccc(CN2CCCN(C)CC2)cc1`, 14.6%. Turning to `O=P(O)(CP(=O)(c1ccccc1)c1ccccc1)c1ccccc1O`, the activity change was -5.18%. `CN1CCN(CCCNC(=O)c2ccc(/C=C3\Oc4ccccc4N(Cc4ccc(Cl)cc4)C3=O)cc2)CC1`: the activity change is -78% (active). The result for `O=C1CCN(CCCc2ccccc2)CCN1CCO` reads -16.8%; that for `COc1ccc(-c2c(C#Cc3ccccc3)c3ccccc3n2C)cc1`, -16.3%. Consider `CN1CCn2cnc(C(=O)NCC(=O)OC(C)(C)C)c2C1=O`, for which the activity change is 3.21%.

Consider `CCCC(=O)N1CCC1(C)C(=O)Nc1ccc(-n2cncn2)cc1` (configuration not stated), for which the activity change is 0.196%. The result for `O=C(COC(=O)c1ccc(S(=O)(=O)N2CCCCCC2)cc1)Nc1ccccc1C(F)(F)F` reads 23%; that for `Cc1cn([C@H]2C[C@H](O)[C@@H](/C=C/C(=O)NCCCc3ccccc3)O2)c(=O)[nH]c1=O`, -16.4%.

With `COc1cc(S(=O)(=O)N(Cc2cccs2)C2CC2)ccc1-n1cnnn1`, the activity change is 0%. For `CCC1(CC)Cc2ccccc2-c2nc(CCl)[nH]c(=O)c21` the value was 38.6%; for `CC(C)=CCc1ccc(O)c(=O)cc1C(C)C`, 1.89%; for `Cc1cnc(NC(=O)c2ccccn2)s1`, -99.9% (active). For `CC(C)[C@H](NC(=O)c1ccccc1F)C(=O)Nc1cccc(S(=O)(=O)N2CCOCC2)c1` the value was 13.4%; for `C=CCNc1nc(N)c([N+](=O)[O-])c(NC2CCCCC2)n1`, 66.3%.

In the case of `CC(=O)Nc1cccc(-c2csc(Nc3cccc(C)n3)n2)c1`, the activity change was -56.6% (active). The result for `C=CCCC(=O)N1C[C@H]2CON(C)[C@H]2C[C@H]1c1cccc(Nc2ccccc2)c1` reads -2.63%. For `O=C(c1ccc(Cn2cc([N+](=O)[O-])cn2)o1)N1CCCC1` the value was 13.7%; for `CC(=O)c1cccc(-c2cnc3c(NC=O)cc(-c4ccc(N5CCN(C)CC5)cc4)cn23)c1`, 108%. On to `O=C(OCc1nnc(-c2ccccc2)o1)c1cc(=O)[nH]c2ccccc12`, for which the activity change was -11.8%. The result for `COC(=O)c1ccc2nc(-c3ccc(C)cc3)c(Cc3ccc(OC)cc3C)n2c1` reads 16%; that for `Cc1nccn1-c1ccc(NC(=O)[C@H]2O[C@@H](n3cnc4c(N)ncnc43)[C@H](O)[C@@H]2O)cc1`, -25.6%.

Regarding `CC(C)(C)S(=O)N1Cc2cc(C(=O)NCCCN3CCOCC3)nc(-c3cccc(-c4cc5ccccc5o4)c3)c2[C@H]1CCO` (some centres not stated), the activity change was -27.7%. As to `O=C(/C=C/[C@H]1O[C@@H](n2ccc(=O)[nH]c2=O)[C@H](O)[C@@H]1O)NCc1ccccn1`, the activity change was 21.7%. For `O=C(NC(=S)Nc1ccc(Cl)cc1Cl)C1CC1` the value was 19.2%.
